{
  "source": "PubChem BioAssay (NCATS)",
  "note": "Results filed as inconclusive are left out. Active and inactive are the calls of the source. The call rests on the fitted dose curve; in most records, active means well fitted cell-killing curve with a large enough effect; inconclusive means small, poorly fitted or top-dose-only effect; inactive means no such curve, though single readings can be large or run the other way. *1 amine or outer side, *2 acyl side, *3 side chain or, on linkers, in order; H or OH if unused. Where a SMILES comes first, the peptide text is derived from it. Bridges are numbered along the chain shown (N, C = ends). [ ]: non-standard residue; d: D form. The star is where a group is joined. ξ: configuration not given here. X10 = NC1=NCCC(C(N[*:1])C(=O)[*:2])N1; ΔAla(3-NHCONH2) = NC(=O)NC=C(N)C(=O)O; ξβ3hOrn = NCCCC(N)CC(=O)*; Dap = NC[CH](N)C(=O)O",
  "data": [
    {"assay": "qHTS of pediatric cancer cell lines to identify multiple opportunities for drug repurposing: Primary screen for MG 63 (6-TG R) cells (AID 1347105); further: nearly all actives have a fitted effect of over 50% in size; further: potency means the concentration at half of the fitted maximal effect; on activity change, negative = cytotoxic: on the % scale 0 is the no-effect control and ±100 the full control effect", "conditions": "MG 63 (6-TG R) viability, CellTiter-Glo, 48 h; series mostly up to 46 µM; activity change, negative = cytotoxic: at the top concentration", "description": "Drug repurposing or repositioning has been offered as a strategy for drug development in oncology programs. This approach has special potential for childhood cancers and other rare or orphan diseases, where the expected return on new drug development has been a disincentive to pharmaceuticals. […] In this project we exploit the poly-pharmacology of drugs to discover new indications via phenotypic screening of a panel of 19 well-characterized cell lines derived from solid tumors seen in children and adolescents. The goal is to identify approved drugs with previously unrecognized anticancer properties that has the potential to reveal new mechanisms and biological processes involved in carcinogenesis or drug resistance. We employed a titration-based paradigm (quantitative high-throughput screening or qHTS), where all compounds were tested at multiple concentrations for their effect on cell viability. Concentration-response curves (CRCs) were derived directly from the primary screen, and both potency and efficacy values were used to identify compounds with robust bioactivity profiles. We screened the NIH Chemical Genomics Center (NCGC) Pharmaceutical Collection (NPC) and Mechanism Interrogation Plate (MIPE) small molecule collections of approved and investigational compounds against these cell lines; and measured metabolically active cells after 48 hours of compound treatment as a proxy for cell viability. […] Assay Submitter: Nathalia J. Martinez, National Center for Advancing Translational Sciences, National Institutes of Health, Rockville, MD, USA; email: natalia.martinez@nih.gov Shen, M et al. Quantitative high-throughput phenotypic screening of pediatric cancer cell lines identifies multiple opportunities for drug repurposing. Oncotarget 2017 Dec 19;9(4):4758-4772. PMID 29435139.\nThe cells were obtained from University of North Carolina (UNC), Pediatric Preclinical Testing Program (PPT), and Coriell Institute (CI). qHTS cell viability assay: Cells were assayed in growth media at a density of 500-1,000 cells/well. Five microliters of cells were dispensed into 1,536-well, white, solid-bottom, TC-treated plates (Greiner Bio One) using a multidrop dispenser and incubated at 37 degrees C, 5% CO2, under a humidified atmosphere for 5 hours. Twenty-three nanoliters of compounds and controls (neutral control DMSO or positive control bortezomib at final concentration of 2.3 µM) were subsequently transferred by Kalypsys pintool. For primary screens, the MIPE collection was tested at 11-point dilutions (final concentrations range from 0.78 nM to 46 µM) and the NPC collection at 8-point dilutions (final concentrations range from 0.59 nM to 46 µM). Compounds tested in follow-up screens were assayed at 11-point dilutions. Cells were incubated for 48 hours, followed by addition of 3 µL of CellTiter-Glo (Promega). After a 15 min incubation at room temperature, samples were analyzed for luminescence intensity using a ViewLux High-throughput CCD imager equipped with clear filters.", "values": [
      {"molecule": "Cn1cc(S(C)=O)c(=O)c2ccc(F)cc21", "note": "(stereo not given)", "activity change, negative = cytotoxic": "8.74% (inactive)"},
      {"molecule": "COc1ccc(/C(C)=C/C(=O)O)c(OC)c1", "activity change, negative = cytotoxic": "-25.6% (inactive)"},
      {"molecule": "COc1ccc2cc(C=O)ccc2c1", "activity change, negative = cytotoxic": "-4.99% (inactive)"},
      {"molecule": "COC(=O)/C=C\\C(=O)OC", "activity change, negative = cytotoxic": "-6.73% (inactive)"},
      {"molecule": "Cn1c(=O)c2c(ncn2CC(=O)O)n(C)c1=O", "activity change, negative = cytotoxic": "2.04% (inactive)"},
      {"molecule": "O=C(CS(=O)Cc1ccco1)NC/C=C\\COc1cc(CN2CCCCC2)ccn1", "note": "(stereo not given)", "activity change, negative = cytotoxic": "-15.8% (inactive)"},
      {"molecule": "CC[N+](CC)(CC)CCOC(=O)C(C1CCCC1)C1CCCC1", "activity change, negative = cytotoxic": "-16.7% (inactive)"},
      {"molecule": "CNC(=O)c1c(I)c(NC(C)=O)c(I)c(C(=O)O)c1I", "activity change, negative = cytotoxic": "-22.3% (inactive)"},
      {"molecule": "COC(=O)c1cc(S(N)(=O)=O)ccc1OC", "activity change, negative = cytotoxic": "-18.9% (inactive)"},
      {"molecule": "CC(=O)OC[C@H]1O[C@@H](OC(C)=O)[C@H](OC(C)=O)[C@@H]1OC(C)=O", "activity change, negative = cytotoxic": "-13.7% (inactive)"},
      {"molecule": "CCOC(=O)NNc1nncc2ccccc12", "activity change, negative = cytotoxic": "-9.01% (inactive)"},
      {"molecule": "NC(=O)NS(=O)(=O)c1ccc(Cl)cc1", "activity change, negative = cytotoxic": "-1.13% (inactive)"},
      {"molecule": "Cc1oc(-c2ccccc2)nc1CCC(=O)c1ccc(CC2SC(=O)NC2=O)cc1", "note": "(stereo not given)", "activity change, negative = cytotoxic": "-19.8% (inactive)"},
      {"molecule": "Nc1cc(C(F)(F)F)ccc1S", "activity change, negative = cytotoxic": "30.5% (inactive)"},
      {"molecule": "CC1(C)O[C@@H]2C[C@H]3[C@@H]4CCC5=CC(=O)C=C[C@]5(C)[C@@]4(F)[C@@H](O)C[C@]3(C)[C@]2(C(=O)CO)O1", "activity change, negative = cytotoxic": "-2.57% (inactive)"},
      {"molecule": "CC(NN)c1ccccc1", "note": "(stereo not given)", "activity change, negative = cytotoxic": "-16.5% [at 16.1 µM] (inactive)"},
      {"molecule": "COc1cc2nc(Cl)nc(N)c2cc1OC", "activity change, negative = cytotoxic": "-19% (inactive)"},
      {"molecule": "O=C1Nc2cc(Cl)ccc2Oc2ccccc21", "activity change, negative = cytotoxic": "-42.7% (inactive)"},
      {"molecule": "CO/N=C(/C(=O)N[C@@H]1C(=O)N2C(C(=O)[O-])=C(C[n+]3ccn4ncccc43)CS[C@H]12)c1nsc(N)n1", "activity change, negative = cytotoxic": "-1.24% (inactive)"},
      {"molecule": "Cc1c(N)cccc1C(F)(F)F", "activity change, negative = cytotoxic": "3.77% (inactive)"},
      {"molecule": "CC(=O)c1cc2ccccc2s1", "activity change, negative = cytotoxic": "-2.8% (inactive)"},
      {"molecule": "CCC1=C[C@@H]2CN(C1)Cc1c([nH]c3ccccc13)[C@@](C(=O)OC)(c1cc3c(cc1OC)N(C)[C@H]1[C@@](O)(C(=O)OC)[C@H](OC(C)=O)[C@]4(CC)C=CCN5CC[C@]31[C@@H]54)C2", "Potency": "21.1 nM (active)"},
      {"molecule": "N#Cc1cc(NC(=O)C(=O)O)c(Cl)c(NC(=O)C(=O)O)c1", "activity change, negative = cytotoxic": "-15.5% (inactive)"},
      {"molecule": "COC(=O)c1cc(Cl)ccc1NS(=O)(=O)C(F)(F)F", "activity change, negative = cytotoxic": "-7.91% (inactive)"},
      {"molecule": "O=C(OCC(O)CO)c1ccccc1Nc1ccnc2c(C(F)(F)F)cccc12", "note": "(stereo not given)", "activity change, negative = cytotoxic": "17.3% (inactive)"},
      {"molecule": "CCCCC/C=C\\C/C=C\\CCCCCCCC(=O)NC(C)c1ccccc1", "note": "(stereo not given)", "activity change, negative = cytotoxic": "4.38% (inactive)"},
      {"molecule": "OCc1c[nH]c2ccccc12", "activity change, negative = cytotoxic": "-31.8% [at 92.7 µM] (inactive)"},
      {"molecule": "CCCC(=O)O[C@]1(C(=O)CC)CC[C@H]2[C@@H]3CCC4=CC(=O)CC[C@]4(C)[C@H]3[C@@H](O)C[C@@]21C", "activity change, negative = cytotoxic": "-11.5% (inactive)"},
      {"molecule": "O=C1CC2(CCCC2)CC(=O)N1CCNCC1COc2ccccc2O1", "note": "(stereo not given)", "activity change, negative = cytotoxic": "-3.53% (inactive)"},
      {"molecule": "CCOC(=O)c1ccc(NC(=O)CN2CCCCC2)cc1", "activity change, negative = cytotoxic": "-17.5% (inactive)"},
      {"molecule": "CC(C)NC(=O)c1ccc(C=O)cc1", "activity change, negative = cytotoxic": "2.68% (inactive)"},
      {"molecule": "CC(=O)Nc1ccc(S(=O)(=O)Nc2cc(C)on2)cc1", "activity change, negative = cytotoxic": "0.738% (inactive)"},
      {"molecule": "CC(C)=CCC/C(C)=C/CC/C(C)=C/CCC(=O)OC/C=C(\\C)CCC=C(C)C", "activity change, negative = cytotoxic": "-21.1% (inactive)"},
      {"molecule": "O=C(Oc1ccccc1)c1ccccc1O", "activity change, negative = cytotoxic": "-21.2% (inactive)"},
      {"molecule": "OCCOCCN1CCN(C(c2ccccc2)c2ccc(Cl)cc2)CC1", "note": "(stereo not given)", "activity change, negative = cytotoxic": "-4.56% (inactive)"},
      {"molecule": "NCCCC(N)CC(=O)NCC1NC(=O)C(CO)NC(=O)C(N)CNC(=O)C(C2CCN=C(N)N2)NC(=O)C(=CNC(N)=O)NC1=O", "note": "(stereo not drawn) (H-[Dap]S[Dap](ξβ3hOrn)[ΔAla(3-NHCONH2)][X10]; lactam 1-C; configuration not given here)", "activity change, negative = cytotoxic": "-12% [at 0.597 µM] (inactive)"},
      {"molecule": "OC1(c2ccc(Cl)cc2)CCNCC1", "activity change, negative = cytotoxic": "7.27% (inactive)"},
      {"molecule": "Cc1ccc(C(C)OC(=O)C2(C)CCC(C(=O)O)C2(C)C)cc1", "note": "(stereo not given)", "activity change, negative = cytotoxic": "-20.5% (inactive)"},
      {"molecule": "Cc1ccc(/C=N/n2c(-c3ccccc3)csc2=S)cc1", "activity change, negative = cytotoxic": "37.1% (inactive)"},
      {"molecule": "COc1cc(/C=C/C(N)=O)cc(OC)c1OC", "activity change, negative = cytotoxic": "-8.06% (inactive)"}
    ]}
  ]
}
